Activity calls are given as the source filed them. Rule for the calls: active = hit-call score of the fitted dose curve at least 0.9, where 1 is the maximum; inactive = score below 0.9.

Assay [1] is described as follows: ATG_CRE_CIS: Attagene CIS-FACTORIAL HepG2 Assay for human cAMP Responsive Element (CRE) binding protein 3 (AID 2282926). The settings on record: HepG2 CRE cis-reporter, Attagene multiplexed mRNA; actives raise or lower the signal. Put shortly:
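Capillary electrophoresis of 6-FAM-labelled, HpaI-digested PCR products quantified reporter transcripts. These came from HepG2 transiently transfected with cis-element reporters and exposed to test chemicals for 24 hours, with DMSO defining baseline activity.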

The target of assay [2] is CCAAT/enhancer-binding protein beta (Homo sapiens) (UniProt P17676). The assay can be described thus: ATG_C_EBP_CIS: Attagene CIS-FACTORIAL HepG2 Assay for human CCAAT/Enhancer Binding Protein (C/EBP) beta (AID 2282927). Particulars: HepG2 Attagene cis-factorial transcription factor reporter; actives raise or lower the signal. The method, boiled down: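 Following a 24 h incubation with test chemical, transfected HepG2 cells yielded RNA whose reporter transcripts were quantified by RT-PCR and fluorescent capillary electrophoresis, with DMSO serving as baseline for bidirectional fitting.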

Assay [3] can be described thus: ATG_CMV_CIS: Attagene CIS-FACTORIAL HepG2 Assay for human CMV (Internal Marker) (AID 2282928).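 Note: endpoint acts as a background internal control marker rather than a target.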 Particulars: HepG2 CMV promoter reporter, transcription factor profiling; actives raise or lower the signal. Put shortly: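 Readout: fluorescent reporter cDNA fragments separated by capillary electrophoresis after RT-PCR and HpaI cut. Cells: HepG2 carrying transfected cis-promoter reporter constructs, dosed 24 h. Endpoint serves as background internal-marker control, fit bidirectionally versus DMSO.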

A short description of assay [4]: ATG_DR4_LXR_CIS: Attagene CIS-FACTORIAL HepG2 Assay for human Liver X Receptor (LXR), DR4 submotif (AID 2282929). Particulars: HepG2 Attagene DR4 cis-reporter, mRNA transcription; actives raise or lower the signal. The method, boiled down: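 After transient transfection with multiplexed cis-promoter reporter units, HepG2 cells received test chemicals for 24 h. Reporter mRNA induction, detected by fluorescence after RT-PCR and capillary electrophoresis, was scored relative to DMSO.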

Assay [5] addresses Aryl hydrocarbon receptor (Homo sapiens) (UniProt P35869). Put plainly: ATG_Ahr_CIS: Attagene CIS-FACTORIAL HepG2 Assay for human Aryl Hydrocarbon Receptor (Ahr) (AID 2282930). Particulars: HepG2 AhR cis-factorial reporter transcription; actives raise or lower the signal. The method, boiled down: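 Values derive from bidirectional fitting against DMSO negative control. Underlying signal: cis-element reporter mRNA in transiently transfected HepG2, harvested 24 h post-dose and measured by RT-PCR plus capillary electrophoresis.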

Assay [6] in a line: ATG_AP_1_CIS: Attagene CIS-FACTORIAL HepG2 Assay for human Activator Protein 1 (AP-1) (AID 2282931). Particulars: HepG2 Attagene cis-factorial AP-1 reporter mRNA; actives raise or lower the signal. The method, boiled down: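 After 24 h incubation with test chemical, RNA from transfected HepG2 cells was reverse-transcribed, amplified, fluorescently labelled and digested before capillary electrophoresis. Reporters were driven by cis-regulatory promoters; activity fitted bidirectionally versus DMSO.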

The nature of assay [7]: ATG_AP_2_CIS: Attagene CIS-FACTORIAL HepG2 Assay for human Activator Protein 2 (AP-2) (AID 2282932). Particulars: HepG2 AP-2 cis-reporter, Attagene transcription factor profiling; actives raise or lower the signal. The method, boiled down:
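Assay in transfected HepG2 with promoter-regulated reporters, 24 h incubation after dosing. Signal is reporter mRNA fluorescence (RT-PCR, capillary electrophoresis), analysed for both increases and decreases relative to DMSO controls.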

A short description of assay [8]: ATG_BRE_CIS: Attagene CIS-FACTORIAL HepG2 Assay for human Bone Morphogenetic Protein (BMP) Response Element (BRE) (AID 2282933). Particulars: HepG2 BMP response element reporter, Attagene transcription factor profiling; actives raise or lower the signal. The method, boiled down: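 Endogenous transcription factor activity read in transiently transfected HepG2 cells after 24 h chemical exposure. Bidirectional curve fitting against DMSO; readout is reporter transcript level by RT-PCR with capillary electrophoresis of labelled products.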

Assay [9] addresses Transcription factor E2F1 (Homo sapiens) (UniProt Q01094). The assay can be described thus: ATG_E2F_CIS: Attagene CIS-FACTORIAL HepG2 Assay for human E2F Transcription Factor 1 (AID 2282935). Particulars: HepG2 Attagene cis-reporter, E2F reporter RNA transcripts; actives raise or lower the signal. The method, boiled down:
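In this cis-factorial format, endogenous factor activity drives transfected reporters in HepG2; transcripts collected at 24 h are quantified by fluorescence after RT-PCR and capillary separation.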

Assay [10] in a line: ATG_E_Box_CIS: Attagene CIS-FACTORIAL HepG2 Assay for human Enhancer Box (E-box) (AID 2282936). The settings on record: HepG2 E-box cis-reporter transcription, actives raise or lower the signal. Put shortly: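 Measured 24 h post-dosing in HepG2 cells transfected with multiple cis-regulated reporter units, signal being reporter mRNA induction detected by fluorescent RT-PCR with capillary electrophoresis; gain or loss fitted against DMSO.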

Assay [11] can be described thus: ATG_EGR_CIS: Attagene CIS-FACTORIAL HepG2 Assay for human Early Growth Response 1 (EGR1) (AID 2282938). Particulars: HepG2 Attagene CIS-FACTORIAL EGR reporter mRNA; actives raise or lower the signal. Put shortly: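 Fluorescent capillary-electrophoresis signal of reporter cDNA fragments serves as read-out. HepG2 cells bear transiently transfected cis-promoter reporter units and are exposed 24 h; gain- or loss-of-signal is fitted against DMSO.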

Assay [12] in a line: ATG_M_19_CIS: Attagene CIS-FACTORIAL HepG2 Assay for M19 Transcription Factor (Internal Marker) (AID 2282939). Particulars: HepG2 Attagene CIS-FACTORIAL M19 internal marker reporter; actives raise or lower the signal. Put shortly: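 Internal marker readout, fitted in both directions against DMSO, from HepG2 cells carrying transfected cis-element reporter constructs; RT-PCR and capillary electrophoresis of reporter mRNA after 24 h exposure.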

Assay [13] in a line: ATG_ERE_CIS: Attagene CIS-FACTORIAL HepG2 Assay for Estrogen Response Element (ERE) (AID 2282940). The settings on record: HepG2 ERE cis-reporter, Attagene RNA transcript; actives raise or lower the signal. The method, boiled down: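 After 24 h compound treatment, RNA from transfected HepG2 cells was reverse-transcribed, reporter cDNA PCR-amplified, FAM-labelled, HpaI-cut and resolved by capillary electrophoresis. ERE-driven cis reporter transcripts reflect endogenous factors; gain or loss scored against DMSO.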

Assay [14] is described as follows: ATG_Ets_CIS: Attagene CIS-FACTORIAL HepG2 Assay for human Erythroblast Transformation Specific (ETS) (AID 2282941). Particulars: HepG2 ETS cis-reporter transcription, actives raise or lower the signal. Put shortly:
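RT-PCR/capillary electrophoresis fluorescence read-out of reporter mRNA; HepG2 transient multi-reporter transfection; 24 h compound exposure; gain or loss of signal fitted bidirectionally relative to DMSO.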

Assay [15] can be described thus: ATG_FoxO_CIS: Attagene CIS-FACTORIAL HepG2 Assay for human Forkhead box O (FoxO) (AID 2282943). The settings on record: HepG2 Attagene cis-reporter, FoxO element, mRNA; actives raise or lower the signal. Put shortly:
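Values reflect reporter mRNA induction or loss in HepG2 cells 24 h post-dosing, fitted bidirectionally with DMSO as negative control and baseline. Detection used RT-PCR and fluorescence capillary electrophoresis.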

A short description of assay [16]: ATG_GATA_CIS: Attagene CIS-FACTORIAL HepG2 Assay for human GATA Binding Protein (AID 2282944). Particulars: HepG2 GATA cis-element reporter, Attagene multiplex mRNA; actives raise or lower the signal. Put shortly:
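Reporter transcripts from a GATA cis-regulated unit, among multiplexed reporters in transfected HepG2 cells, were measured by RT-PCR with capillary electrophoresis after 24 h dosing. Induction or loss scored relative to DMSO.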

Assay [17] in a line: ATG_GLI_CIS: Attagene CIS-FACTORIAL HepG2 Assay for human Zinc Finger Protein GLI1 (AID 2282945). The settings on record: HepG2, Attagene cis-factorial reporter mRNA, GLI element; actives raise or lower the signal. Put shortly: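 HepG2 cells transiently transfected with cis-promoter multiplexed reporter units report endogenous transcription factor activity. After 24 h chemical exposure, reporter mRNA was quantified by RT-PCR, 6-FAM labelling, HpaI digestion and capillary electrophoresis, with bidirectional fitting against DMSO.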

A short description of assay [18]: ATG_M_61_CIS: Attagene CIS-FACTORIAL HepG2 Assay for M61 Transcription Factor (Internal Marker) (AID 2282937). The settings on record: HepG2 Attagene CIS-FACTORIAL M61 internal marker reporter; actives raise or lower the signal. The method, boiled down: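 Using transiently transfected HepG2 liver cells, reporter transcript levels were assessed 24 h post-dosing by RT-PCR and capillary electrophoresis. Changes in either direction were fitted relative to DMSO controls.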

For assay [19], the target named is Hepatocyte nuclear factor 3-beta (Homo sapiens) (UniProt Q9Y261). The assay can be described thus: ATG_FoxA2_CIS: Attagene CIS-FACTORIAL HepG2 Assay for human Forkhead box A2 (FOXA2) (AID 2282942). The settings on record: HepG2 cis-reporter transcription factor activity, 24 h; actives raise or lower the signal. Put shortly:
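Fluorescence signal of reporter cDNA fragments, separated by capillary electrophoresis, reflects endogenous transcription factor activity in transfected HepG2 after 24 h. Both increases and decreases fitted against DMSO.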

Sequence of Aryl hydrocarbon receptor (Homo sapiens) (P35869 whole entry, looked up): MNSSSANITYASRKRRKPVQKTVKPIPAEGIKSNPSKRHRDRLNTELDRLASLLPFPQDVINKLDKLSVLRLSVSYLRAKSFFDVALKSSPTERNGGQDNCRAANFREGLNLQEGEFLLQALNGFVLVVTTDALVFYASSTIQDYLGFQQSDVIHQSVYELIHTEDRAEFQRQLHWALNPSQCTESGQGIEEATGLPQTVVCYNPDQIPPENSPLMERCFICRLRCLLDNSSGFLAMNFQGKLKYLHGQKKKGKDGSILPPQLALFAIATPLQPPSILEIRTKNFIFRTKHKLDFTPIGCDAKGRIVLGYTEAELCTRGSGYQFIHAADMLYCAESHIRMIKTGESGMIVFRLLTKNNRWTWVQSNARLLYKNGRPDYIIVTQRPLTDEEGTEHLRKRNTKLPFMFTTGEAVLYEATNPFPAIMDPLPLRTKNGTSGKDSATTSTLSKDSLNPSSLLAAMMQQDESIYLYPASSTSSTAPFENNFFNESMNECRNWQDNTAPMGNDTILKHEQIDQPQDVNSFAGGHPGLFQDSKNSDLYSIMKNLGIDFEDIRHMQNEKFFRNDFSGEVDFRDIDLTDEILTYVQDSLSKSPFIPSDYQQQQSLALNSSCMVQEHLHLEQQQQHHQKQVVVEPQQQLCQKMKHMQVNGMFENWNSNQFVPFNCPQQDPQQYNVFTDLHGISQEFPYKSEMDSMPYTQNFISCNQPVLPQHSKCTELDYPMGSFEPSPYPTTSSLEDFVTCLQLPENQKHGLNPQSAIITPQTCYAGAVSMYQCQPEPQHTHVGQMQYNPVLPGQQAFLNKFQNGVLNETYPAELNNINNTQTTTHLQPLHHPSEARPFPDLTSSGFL
Sequence of CCAAT/enhancer-binding protein beta (Homo sapiens) (P17676 whole entry, looked up): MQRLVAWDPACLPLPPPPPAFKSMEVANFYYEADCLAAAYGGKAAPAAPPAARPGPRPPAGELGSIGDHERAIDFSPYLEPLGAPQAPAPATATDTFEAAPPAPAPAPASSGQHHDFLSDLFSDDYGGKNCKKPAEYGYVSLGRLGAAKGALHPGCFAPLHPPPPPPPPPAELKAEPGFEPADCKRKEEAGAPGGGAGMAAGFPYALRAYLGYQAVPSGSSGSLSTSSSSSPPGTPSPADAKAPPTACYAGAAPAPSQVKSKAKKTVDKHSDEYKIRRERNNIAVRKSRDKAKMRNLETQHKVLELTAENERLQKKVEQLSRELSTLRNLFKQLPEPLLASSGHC
Sequence of Hepatocyte nuclear factor 3-beta (Homo sapiens) (Q9Y261 whole entry, looked up, the tested form may be a part): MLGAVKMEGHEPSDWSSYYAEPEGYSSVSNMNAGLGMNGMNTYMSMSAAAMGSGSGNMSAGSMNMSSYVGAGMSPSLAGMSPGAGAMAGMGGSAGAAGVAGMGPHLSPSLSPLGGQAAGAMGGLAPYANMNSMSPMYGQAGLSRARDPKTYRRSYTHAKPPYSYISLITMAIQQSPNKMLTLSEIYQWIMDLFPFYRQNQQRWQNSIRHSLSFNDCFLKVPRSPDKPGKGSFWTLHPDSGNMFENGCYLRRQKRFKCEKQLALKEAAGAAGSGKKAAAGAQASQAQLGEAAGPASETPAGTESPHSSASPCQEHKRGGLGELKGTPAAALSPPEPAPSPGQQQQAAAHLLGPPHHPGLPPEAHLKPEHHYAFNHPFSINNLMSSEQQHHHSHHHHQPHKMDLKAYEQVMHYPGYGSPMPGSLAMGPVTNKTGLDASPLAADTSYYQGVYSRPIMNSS
Sequence of Transcription factor E2F1 (Homo sapiens) (Q01094 whole entry, looked up): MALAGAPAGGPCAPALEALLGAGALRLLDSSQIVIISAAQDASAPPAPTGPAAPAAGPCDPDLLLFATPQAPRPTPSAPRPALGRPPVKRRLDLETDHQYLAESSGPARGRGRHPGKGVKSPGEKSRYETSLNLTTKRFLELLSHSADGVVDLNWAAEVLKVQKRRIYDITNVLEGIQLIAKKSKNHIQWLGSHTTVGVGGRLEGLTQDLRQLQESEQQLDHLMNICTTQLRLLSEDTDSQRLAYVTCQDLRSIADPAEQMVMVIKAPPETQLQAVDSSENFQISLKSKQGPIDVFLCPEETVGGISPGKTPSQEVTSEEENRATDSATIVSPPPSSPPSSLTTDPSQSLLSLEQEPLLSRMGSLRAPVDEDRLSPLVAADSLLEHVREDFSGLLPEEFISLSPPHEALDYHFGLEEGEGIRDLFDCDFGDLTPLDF

Regarding `NC(=O)c1ccccc1Cl`, the AC50 (usually the midpoint of the concentration-response curve, whichever way the signal moves) is 61.2 µM (active) in assay [1]; 27 µM (active) in assay [6]; 76.4 µM (active) in assay [7]; 61.1 µM (active) in assay [10]; 67.2 µM (active) in assay [11]; 139 µM (active) in assay [17]. Further, the outcome in assay [2], in [3], in assay [4], in assay [5], in [8] and in assay [9] was inactive. Besides, the call in [12], in assay [13], in [14], in [15] and in [16] was inactive.

In the case of `Cc1ncc([N+](=O)[O-])n1C`, the outcome in [1], in assay [2], in assay [3], in assay [4], in [5] and in assay [6] was inactive. Moreover, the call in assay [7], in assay [8], in assay [9], in [18], in assay [11] and in assay [19] was inactive. The compound was classed as inactive in [15], in assay [16] and in assay [17].

For `O=C(O)Cc1cccc2ccccc12`, the compound was classed as inactive in [1], in [2], in assay [3], in assay [4], in assay [5] and in assay [6]. For the same compound, the compound was called inactive in assay [7], in assay [8], in assay [9], in assay [10], in assay [11] and in assay [12]. In addition, the outcome in assay [14], in assay [19], in [15], in assay [16] and in [17] was inactive.

Take `CN(C)c1ccc(O)c2c1C[C@H]1C[C@H]3[C@H](N(C)C)C(=O)C(C(N)=O)=C(O)[C@@]3(O)C(=O)C1=C2O`: the result in [1], in assay [2], in assay [3], in assay [4], in [5] and in assay [6] was inactive. For the same compound, the call in assay [7], in assay [8], in assay [9], in [18], in [11] and in assay [13] was inactive. The outcome in assay [14], in [15], in assay [16] and in assay [17] was inactive.

On to `O=[N+]([O-])c1ccc(Nc2ccc(Nc3ccccc3)c(S(=O)(=O)O)c2)c([N+](=O)[O-])c1`, for which the compound was called inactive in [1], in assay [2], in [3], in assay [7], in [8] and in [9]. Also, the outcome in assay [10], in assay [12], in [14], in assay [19], in [15] and in assay [17] was inactive. Also, the AC50 is 100 µM (active) in assay [4], 31.9 µM (active) in assay [5], 147 µM (active) in assay [6] and 100 µM (active) in assay [11].

As for `CC(=O)OCCOC(C)=O`, the result in assay [1], in assay [2], in [3], in [4], in [5] and in assay [6] was inactive. Besides, the compound was called inactive in assay [7], in assay [8], in assay [9], in [10], in assay [11] and in assay [12]. The compound was called inactive in [13], in assay [14], in assay [15], in assay [16] and in [17].

In the case of `COc1ccc(OC)c(OC)c1`, the compound was called inactive in assay [1], in assay [2], in assay [3], in [4], in assay [5] and in assay [6]. Besides, the result in assay [7], in assay [8], in [18], in assay [11], in assay [13] and in [14] was inactive. For the same compound, the call in assay [19], in assay [15] and in [17] was inactive.

Regarding `c1ccc(CCCc2ccccn2)cc1`, the compound was classed as inactive in [1], in [2], in assay [3], in assay [4], in assay [5] and in [6]. For the same compound, the compound was called inactive in [7], in [8], in [10], in assay [18], in assay [11] and in assay [12]. The compound was classed as inactive in assay [13], in [14], in [19], in assay [15], in assay [16] and in assay [17].

(Values after PubChem BioAssay (EPA / NIEHS).)
